This is an account of results in the supplement of paper PMC10681739.

In the assay the target is T1, ETS1 (UniProt P14921).
T1 sequence: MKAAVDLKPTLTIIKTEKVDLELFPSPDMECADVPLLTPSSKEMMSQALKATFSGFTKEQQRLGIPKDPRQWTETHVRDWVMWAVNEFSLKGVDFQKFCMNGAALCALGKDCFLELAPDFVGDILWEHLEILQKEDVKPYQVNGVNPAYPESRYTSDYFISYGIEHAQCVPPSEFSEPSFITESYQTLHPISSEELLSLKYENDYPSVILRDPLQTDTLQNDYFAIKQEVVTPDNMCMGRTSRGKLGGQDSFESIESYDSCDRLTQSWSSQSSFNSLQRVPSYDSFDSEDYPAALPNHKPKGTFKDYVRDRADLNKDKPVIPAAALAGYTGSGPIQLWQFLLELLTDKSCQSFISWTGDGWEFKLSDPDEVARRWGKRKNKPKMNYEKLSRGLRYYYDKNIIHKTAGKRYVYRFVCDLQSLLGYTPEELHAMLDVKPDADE
The assay is described as follows: ETS1 binding intensity (PBM fluorescence) in presence of RUNX1, normalised to ETS1-only experiment (arbitrary fluorescence units); higher = stronger binding. The note with it: ETS1 concentration 1 nM; RUNX1 concentration 25 nM. Here is the method:
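Cooperative genomic-context PBM: 36-bp genomic probes with neighbouring ETS1 and RUNX1 sites, double-stranded on Agilent 4x180k arrays. Full-length recombinant human ETS1 (1 nM) was incubated alone or with RUNX1 (25 nM) and detected with anti-ETS1 antibody plus Alexa488 secondary. Value is the median fluorescence intensity over 4 replicate spots; the ETS1+RUNX1 data were normalised to the ETS1-only data using probes without RUNX1 sites. The 36-bp variable region sits on the array probe with constant linker/primer flanks that are not printed.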
With CAGCACGCAGGAAGCACATGTGGTGGGGCTCTTCCA, the ETS1 binding intensity was determined as 759.
For the sequence GCAGCTGCAAACAGGAAACCACAGCAGCGTAGCGGA, the ETS1 binding intensity stood at 8470.
Consider AAAAAGCCGGATGTGAAGGCTGTGGTTCTCAACCCG, for which the ETS1 binding intensity stood at 6480.
For AAGCTGAAAAGGGGATGTGGTTGCCTGCCTGTGGGA, the ETS1 binding intensity came out at 863.
As for CTAAGCAGAGGCCGGAAGCGGTGGTTTTTAGCGGCT, the figure is 20400; as for CATGTGCTTCCGGCTTGATCTGTGGTTATTCTGGTT, 2980; as for CTTCTCGCGGAAGCGGCACAAGCCGCAGTACAGCGC, 495.
As for CACTTGTCCTTCCTGGCCTGCGGCCGCCACCACTTC, the figure is 372; as for ACCGGCCGAGCCAACTTCCGGCCGCAGAGGCTGCCG, 7630.
As for GGCCGGCTTCCGGGGCGGGTGGAAAGGAGCCACAAG, the figure is 498.
As for GCCATGGCCACTTCCTGCTTGTAACCACAGCCCAGA, the ETS1 binding intensity was 13200.
As for GCCCAGGAAGTGGGTACAAAATGAGCCACAAGACCT, the figure is 839; as for GCTTTGCAGTTTCCTCTATGGAACACCACACACAGT, 499.
For the sequence ACTTACAAAGGAAGTGACAGAACCACAGAAAAGACC, the ETS1 binding intensity came to 2660.
Regarding GAGGACTTCCGGGTGGGTGTGATATCTGCGGGCCCG, the ETS1 binding intensity worked out at 677.
As for GCGGCTGAGAACACAGGATGTGGCTTTTGGCAGATG, the figure is 12800; as for ATCTTAAGTGTTTCCTGACACCACAAATCCCCAAAC, 507.
As for CCGGGCCTCCAGACGGAACTGTGGGCGAGGGGAGGG, the figure is 404.
As for ACTTCCAGGAAGCCCCATAGTCCAGAAACCCACACA, the figure is 402.
Regarding CCAGTACCCCACTTCCTGACCAAACCACAAAGGTCA, the ETS1 binding intensity was found to be 2450.
As for ACTCCAGAGGAAGTGGCAAGACGAGCGCGGTAACGG, the figure is 1560.
As for CGGGAACACCCACTTCCGCCACAGACCTGCTCAAAA, the figure is 1380; as for ACTGGCTTCACTTCCTCCGCGGTTCCTCGGAGCCGC, 514.
In the case of AGCGCCGGAAGTGTGTCTGCGTAAAACTGCGGCTCG, the ETS1 binding intensity worked out at 3720.
With GCTGCAAGGCGGAAGCAGCGCGGTCGGACGGGCATG, the ETS1 binding intensity was determined as 2400.
Consider AGGGCGCCGCTTCCGGGAGCCCGCAAGCGGCCTCCG, for which the ETS1 binding intensity was 715.
Regarding AAAGGGAAGTTGGCGGGAGTTCAAAACCACCGGGGC, the ETS1 binding intensity was found to be 494.
As for CTGCCGGAAGCTGCCCCTCCACCATTTTGTGGCCCG, the figure is 1850; as for TGGCTGTGAGCTGCAGGATGTGGTCAGGAGAGGAAG, 19700; as for ATTTAGGAGGAAGTTTCCAGTACCACAACCTCACAG, 709.
Turning to TGGAGAGCACAGGAAGTGGCCCACAGCCCAGGCCAA, the ETS1 binding intensity came to 6890.
On to CCGGGACCGGAAGAGGGAGCCGTGGTTGCTGGAACT, for which the ETS1 binding intensity stood at 4030.
As for TTTTCCCACTTCCTAGGTTGTGGTGGGGATTACACA, the figure is 571; as for CCTTCCTTCCGGGGTCGGCCCCGCCCGCAAGCGCCG, 467; as for AAACCAGAGGAAGTGGATTCCAACCACAAACCTCAC, 4210.
As for TGCTCAGAAGGGCATCCGGTTGCGGAGAAGGTACAC, the figure is 2000; as for ACCTTCGCCGGATGCTGTGGCTGAAACCACAGCATT, 13300.
As for CCCTGAGCACTTCCCCGTAAGGCTGCGGTGCACGGG, the ETS1 binding intensity came to 460.
As for TAGCCATCGTGCAAAGGATGTGGTGAAGTCAGTCAG, the figure is 2620.
Turning to TTCTCATCCGGCCGGCTTGCTTTCCCCTGCGGTCGT, the ETS1 binding intensity came out at 641.
